U2OS ROS induce: cancer cell ROS induction; 46,000 tested, 2% active; AID 624156; ROS induction (% of piperlongumine), % at 10 µM; U2OS ROS induction, H2DCF-DA fluorescence; in the data active = ROS induction above about 79%, passing the limit was not always enough; inconclusive = no clear call, values can overlap the other calls;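 note: 0% = DMSO vehicle median and 100% = reference compound median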
YB-1 expr inh: YB-1 expression inhibition. U2OS, qRT-PCR YB-1 vs CDIP delta delta Cp, 16 h; stronger effect = higher value; zero = DMSO, each unit about twofold. delta delta Cp (YB-1 minus CDIP) (no concentration beside the values). AID 434959. 30,000 tested, 0.37% active;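 active = delta delta Cp rounded down to an integer at or above 3, about 3 SD of DMSO wells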;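 note: higher means less YB-1 transcript or more CDIP transcript relative to DMSO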
NOMO-1 viab: STK33 inhibitor candidate reducing NOMO-1 cell viability; 37,000 tested, 7.5% active; NOMO-1 AML viability, CellTiter-Glo luminescence, 72 h; inhibition, % (concentration not given with the values); in the data active = inhibition above about 80%; inconclusive = no clear call, values can overlap the other calls
PD-1 reverse act: activators reversing PD-1 mediated T-cell inhibition | 29,000 tested, under 10 active | primary human CD4 T cells, PD-L1 beads, CellTiter-Glo 96 h | activation, % (concentration not given with the values); call rule not given here;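 note: 0% = median vehicle wells and 100% = positive control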
* = called active by the depositor; ? = inconclusive; nt = no result shown. This is one part of a sample in which hits are shown more often than they occur.

SMILES | U2OS ROS induce | YB-1 expr inh | NOMO-1 viab | PD-1 reverse act
O=C(Nc1ccc(-c2cn3c(n2)SCC3)cc1)c1ccc2nonc2c1 | 1 | nt | nt | nt
CCOc1ccc2nc(SCC(=O)Nc3cccc(C(F)(F)F)c3)sc2c1 | nt | nt | -1 | nt
C[C@H]1CN([C@@H](C)CO)C(=O)c2cccc(NC(=O)c3ccc(-c4nccs4)cc3)c2O[C@H]1CN(C)Cc1ccc(-c2ccccc2)cc1 | 29 | 0.18 | 58 | -3
O=C(CSc1nc2ccccc2[nH]1)Nc1ccc(Br)cc1Cl | nt | nt | 55 | nt
O=C(Nc1ccc(C(F)(F)F)cc1)c1cnc(N2CCN(c3ccccn3)CC2)c2ccccc12 | 96* | nt | nt | nt
CC(C)(C)C(=O)Nc1ccc2c(c1)C(=O)C(=O)c1ccccc1-2 | -21 | nt | 98* | -58
C[C@@H]1CN([C@H](C)CO)C(=O)c2cccc(NC(=O)Nc3ccc(C(F)(F)F)cc3)c2O[C@H]1CN(C)CC1CC1 | 8 | -0.48 | 84* | nt
C=C1C(=O)O[C@H]2CC(C)C3CC[C@@]4(C)O[C@@]34CC12 (some centres not stated) | 14 | -0.3 | nt | nt
C[C@H]1CN([C@@H](C)CO)C(=O)c2cc(NC(=O)Nc3ccc(C(F)(F)F)cc3)ccc2O[C@H]1CN(C)Cc1ccccc1 | 11 | -0.045 | 103* | -3
Fc1cccc(Cl)c1CSC1=NCCN1 | -13 | -0.17 | 136* | -1
O=C(CC1(O)C(=O)N(C/C=C/c2ccccc2)c2ccccc21)c1ccccn1 (configuration not stated) | 17 | nt | 123* | -6
C=CCN1C(=O)[C@@]2(O[C@@H](CCn3cc(CCO)nn3)[C@H]([Si](C)(C)c3ccc(OC)cc3)[C@H]2C)c2ccccc21 | 27 | 0.099 | nt | nt
CCC(Sc1nnc2c3ccccc3n(CC)c2n1)C(=O)NC(C)c1ccccc1 (configuration not stated) | 18 | nt | nt | nt
CC(C)NC(=O)Nc1ccc2c(c1)CC(=O)N([C@@H](C)CO)C[C@@H](C)[C@@H](CN(C)C(=O)Nc1ccc3c(c1)OCO3)O2 | 111* | -0.031 | 18 | 0
c1ccc2[nH]c(-c3nc4ccccc4s3)nc2c1 | 51 | 0.48 | 127* | -3
NC1=NC(=Nc2cccc(C(F)(F)F)c2)c2ccccc21 | 12 | nt | nt | nt
COc1ccc(C#Cc2cnc3c(c2)C(=O)N([C@H](C)CO)C[C@H](C)[C@H](CN(C)C(=O)Nc2ccc4c(c2)OCO4)O3)cc1OC | 118* | 0.05 | nt | nt
Cc1cc2nnc(SCC(=O)c3cc(C)n(Cc4ccccc4)c3C)n2c2ccccc12 | 20 | 0.33 | 131* | 2
Cc1ccc(Cn2c(=O)cc(C(=O)NC3CCCCC3)c3ccccc32)cc1 | -17 | nt | nt | nt
O=C(COc1cc(O)c2c(=O)c3ccccc3oc2c1)c1ccc(Cl)cc1 | -4 | nt | 117* | -8
COc1ccc(S(=O)(=O)N(C)C[C@@H]2Oc3ccc(NC(=O)Nc4ccc(F)cc4)cc3CC(=O)N([C@H](C)CO)C[C@@H]2C)cc1 | 12 | -0.57 | 33 | nt
COc1ccc(CC(=O)c2ccc(O)cc2O)cc1 | 2 | 0.15 | 6 | nt
CCOC(=O)CSc1sc(C(=O)OCC)c2c1S(=O)(=O)N(C)c1ccccc1-2 | 112* | -0.41 | 120* | 0
Cc1ccc(S(=O)(=O)Nc2ccc3c(c2)CC(=O)N([C@H](C)CO)C[C@@H](C)[C@@H](CN(C)Cc2ccc(C(F)(F)F)cc2)O3)cc1 | 4 | -0.28 | 114* | -2

Screening data deposited in PubChem BioAssay by Broad Institute.
